What all share (assay): NCI-60 one-dose screen, 48 h (100 = growth as untreated, 0 = no growth, -100 = all killed)
Common to all, as to settings: 10 µM unless noted

Assay [1] relates to DU-145 prostate.
Assay [2] concerns K-562 leukemia.
Assay [3] concerns MALME-3M melanoma.
For assay [4], the system named is MDA-MB-231 breast.
The test system of assay [5] is RXF 393 renal.
Assay [6] has as its system SF-268 CNS.
Assay [7] has as its system SF-295 CNS.
For assay [8], the system named is SF-539 CNS.
Assay [9] has as its system UACC-257 melanoma.
Assay [10] relates to M14 melanoma.
Assay [11] deals with HCT-15 colon.
Assay [12] has as its system HT29 colon.
In assay [13] the test system is SNB-75 CNS.
In assay [14] the test system is SNB-19 CNS.
Assay [15] relates to U251 CNS.
Assay [16] concerns PC-3 prostate.
Assay [17] concerns SK-MEL-5 melanoma.
The subject of assay [18] is UACC-62 melanoma.
For assay [19], the system named is LOX IMVI melanoma.
Assay [20] deals with SK-MEL-28 melanoma.

This is part of a sample that, as a whole, favours compounds with a hit. Of some 83,000 tested, about 20% had one in any assay.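 Step 1: grow cells in 96-well plates. Step 2: add test compound at a single concentration. Step 3: incubate 48 h. Step 4: record percent growth.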 Values without a mark were called inactive. Activity calls are given as the source filed them. The calls were made as follows: active = growth percent below 10; inactive = the rest.

With `COc1cc(OC)c(/C=C/C(=O)c2c(N)cc(OC)cc2OC)c(OC)c1`, the growth in [1] was 12.6%; in assay [2], 13.9%; in assay [3] it was 63.6%; in [4] it was 41.2%; in assay [5] it was -46.1% (active); in assay [6] it was 42.6%. The growth in assay [7] was 4.26% (active); in assay [8], -6.02% (active); in assay [9] it was 49.4%; in assay [10], 18.2%; in assay [11], 21.2%; in assay [12], 3.5% (active). Further, the growth was 23.5% in [13]; 27.9% in assay [14]; 11.9% in [15]; 11.8% in [16]; 17% in [17]; 9.68% (active) in assay [18]. For the same compound, the figures for the growth in [19] and in assay [20] were 23.2% and 61%, respectively.
As for `COc1ccc(NCc2cn(-c3ccc(C(=O)O)cc3)nc2-c2ccc(C(=O)O)cc2)cc1C(F)(F)F`, the growth in assay [1] was 96.3%; in assay [2], 111%; in assay [3] it was 77.9%; in [4] it was 81.8%; in assay [5] it was 89.8%; in [6], 99.3%. Also, the growth in [7] is 97.2%; in [8], 86.7%; in assay [9] it was 100%; in assay [10], 96.9%; in assay [11], 105%; in [12] it was 101%. The growth in assay [13] is 84%; in assay [14] it was 96.4%; in [15], 93.7%; in [16], 102%; in assay [17] it was 94.8%; in [18] it was 94.3%. In addition, the growth in [19] was 97.4%; in assay [20], 97.3%.
As for `Cc1nc(Cl)c2c(n1)N(C)c1ccc(Cl)cc1C(C)C2` (stereo not given), the growth in [1] was 105%; in assay [2], 77.3%; in assay [3], 95.6%; in [4], 77.1%; in assay [5], 101%; in [6] it was 88.9%. Also, the growth in assay [7] is 91.2%; in [8], 96.5%; in assay [9], 88%; in [10], 86.9%; in assay [11], 90.5%; in assay [12], 83.8%. For the same compound, the growth in [13] is 66.1%; in assay [14], 90.5%; in assay [15] it was 90.1%; in assay [16], 73.5%; in assay [17], 82.5%; in [18], 65%. Besides, the growth in assay [19] is 92.3%; in assay [20] it was 105%.
As for `COc1cc(C(=O)/C=C/c2c(-c3ccc(F)cc3)nc3sccn23)cc(OC)c1OC`, the growth in [1] is 27.4%; in assay [2], 39.1%; in assay [3] it was 33.6%; in assay [4], 51%; in [5] it was -50.6% (active); in assay [6], 25.4%. Moreover, the growth in assay [7] was 3.82% (active); in assay [8], -57.9% (active); in assay [9] it was 39.9%; in assay [10], 35.3%; in assay [11], 27.8%; in assay [12] it was 5.08% (active). Also, the growth in assay [13] is 32.3%; in assay [14] it was 10%; in [15], 5.59% (active); in assay [16], 19.9%; in assay [17], -50.5% (active); in assay [18], 23.3%. The growth in assay [19] is 15.6%; in [20] it was 52.2%.
Regarding `N#Cc1ccc(-c2ccc(COc3ccc(CC4SC(=O)NC4=O)cc3)cc2)cc1` (stereo not given), the growth in [1] was 92.6%; in assay [2] it was 28.3%; in assay [3], 59.5%; in [4] it was 71.2%; in assay [5], 97.5%; in assay [6] it was 63.6%. Moreover, the growth was 50.3% in assay [7]; 65.5% in assay [8]; 84.9% in [9]; 73.4% in assay [10]; 63.6% in assay [11]; 103% in [12]. The growth was 67.8% in [13]; 63.3% in assay [14]; 63% in [15]; 54.4% in assay [16]; -18.3% (active) in assay [17]; 51.4% in assay [18]. Also, the growth in assay [19] is 48.5%; in assay [20], 79%.
As to `CCN(CC)c1ccc2cc(NC(=O)OCCNC(=O)CCNC(=O)[C@H](CC(C)C)NC(=O)C(C)(C)NC(=O)C(C)(C)NC(=O)[C@H](CC(C)C)NC(=O)CCNC(=O)C(C)(C)NC(=O)[C@H](CC(C)C)NC(=O)CCNC(=O)[C@@](C)(CC)NC(=O)[C@H](C)NC(=O)CCNC(=O)C(C)(C)NC(=O)[C@H](C)NC(=O)[C@@H]3CCCN3C(=O)[C@@](C)(CC)NC(=O)[C@H](Cc3ccccc3)NC(=O)C3CCCN3C(=O)C(C)(C)NC(=O)C3CCCN3C(=O)C(C)(C)NC(C)=O)c(=O)oc2c1` (stereo not given in full), the growth is -100% (active) in [1]; -59.5% (active) in assay [2]; -80.4% (active) in assay [3]; -83.2% (active) in assay [4]; -82% (active) in assay [5]; -94.6% (active) in assay [6]. The growth in [7] is -84.7% (active); in [8] it was -84.7% (active); in [9] it was -89.4% (active); in [10] it was -79.4% (active); in [11], -93.3% (active); in [12], -81.4% (active). The growth in [13] was -91.6% (active); in [14], -76.5% (active); in assay [15], -85.6% (active); in assay [16], -91.2% (active); in assay [17] it was -100% (active); in [18], -76.2% (active). The growth in assay [19] is -85% (active); in assay [20] it was -84.1% (active).
Turning to `O=C(Nc1cc(-c2cccnc2)nc(NCCCN2CCOCC2)n1)c1cc(Br)cc(C(F)(F)F)c1`, the growth in [1] was 82.6%; in assay [2], 8.84% (active); in [3] it was -7.83% (active); in assay [4], 32.7%; in assay [5], 52.8%; in [6], 60.9%. Moreover, the growth was -22.8% (active) in assay [7]; 66.5% in [8]; -27.1% (active) in assay [9]; -72.1% (active) in [10]; 6.87% (active) in [11]; 8.99% (active) in [12]. In addition, the growth in assay [13] is 72.1%; in [14] it was 69.6%; in [15], 33.1%; in assay [16], 57.7%; in assay [17], 3.78% (active); in [18], -6.13% (active). Further, the growth was -16.8% (active) in [19] and -49.8% (active) in assay [20].

Source of the values: PubChem BioAssay (NCI).
